We go through 13 compounds from PubChem BioAssay (Tox21).

Inconclusive results are not listed. Activity calls are given as the source filed them. Unless noted, the call rests on the fitted dose curve; in most records, active means well fitted curve in the direction sought with a large enough effect in the repeat runs; inconclusive means weak or mixed curves; inactive means no such curve, though single readings can be large; an effect the other way counts as inactive or inconclusive.

Experiment [1] is described as follows: qHTS assay to identify aromatase inhibitors - cell viability counter screen (AID 743084).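 Further: cells stimulated with testosterone during compound exposure; nearly all actives have a fitted effect of over 55% in size.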 For orientation: Quantitative high-throughput screening tests each substance at several concentrations.
The target in experiment [2] is Aryl hydrocarbon receptor (Homo sapiens) (UniProt P35869). The experiment is described as follows: qHTS assay to identify small molecule that activate the aryl hydrocarbon receptor (AhR) signaling pathway (AID 743085). Further: nearly all actives have a fitted effect of over 15% in size. Further: potency means the concentration at half of the fitted maximal effect.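 On activation: HG2L7.5c1 human HepG2 liver cells with stably integrated DRE-driven firefly reporter; series mostly up to about 70 µM.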 In a few lines: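 Stably transfected human liver carcinoma cells (HG2L7.5c1; 20 DRE-firefly luciferase) were incubated 5 h, dosed, and kept 24 h at 37C. Agonism was scored from increased luciferase luminescence.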

Experiment [3] is described as follows: qHTS assay to identify small molecule that activate the aryl hydrocarbon receptor (AhR) signaling pathway - cell viability counter screen (AID 743086). Further: nearly all actives have a fitted effect of over 45% in size. Further: potency means the concentration at half of the fitted maximal effect. In a few lines: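 HepG2-AhR-luc (HG2L7.5c1) cells, 4000/well, treated 24 h at 37 C with compound; viability measured as CellTiter-Fluor fluorescence after 30 min in the same wells as the luciferase read.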
Experiment [4] concerns the target Peroxisome proliferator-activated receptor gamma (Homo sapiens) (UniProt P37231). In words: qHTS assay to identify small molecule agonists of the peroxisome proliferator-activated receptor gamma (PPARg) signaling pathway (AID 743094; active means well fitted activation curve with a large enough effect in the signal ratio in the repeat runs, not every such curve was filed as active; the % refers to the signal ratio). In a few lines:
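HEK293H PPARg-bla cells, 5 h settle at 37C/5% CO2; compound (DMSO) 17 h, 37C; B/G FRET substrate 1 h RT; fluorescence intensity read-out. qHTS format.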

Experiment [5] can be described thus: qHTS assay for small molecule agonists of the antioxidant response element (ARE) signaling pathway (AID 743202; active means well fitted activation curve with a large enough effect in the signal ratio in the repeat runs, not every such curve was filed as active; the % refers to the signal ratio). In a few lines:
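HepG2 ARE-bla reporter line, 2,000 cells/well; 5 h preincubation 37 C/5% CO2; compound (DMSO) 16 h 37 C; B/G FRET substrate 2 h RT; fluorescence intensity.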

Experiment [6] is described as follows: qHTS assay for small molecule agonists of the antioxidant response element (ARE) signaling pathway - cell viability counter screen (AID 743203; calls by dose curve; further: nearly all actives have a fitted effect of over 55% in size). In a few lines:
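Luminescence read-out (CellTiter-Glo, 30 min at room temperature) measured cell viability in the same wells as the ARE beta-lactamase reporter. HepG2 ARE-bla cells were treated with compounds for 16 hrs at 37C/5% CO2.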

The nature of experiment [7]: qHTS assay for small molecule activators of the heat shock response signaling pathway - cell viability counter screen (AID 743209). Further: nearly all actives have a fitted effect of over 50% in size. Further: potency means the concentration at half of the fitted maximal effect. In a few lines: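 HSE-bla HeLa; 1500 cells/well; overnight 37 C, 5% CO2; compound 5 h 37 C; LiveBLAzer B/G substrate 2.5 h RT; CellTiter-Glo 30 min RT; luminescence.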
Experiment [8] can be described thus: qHTS assay for small molecule activators of the heat shock response signaling pathway (AID 743210; active means well fitted activation curve with a large enough effect in the signal ratio in the repeat runs, with a control signal flat, not every such curve was filed as active; the % refers to the signal ratio; further: series mostly up to about 63 µM). In a few lines: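 Beta-lactamase reporter read-out: FRET substrate fluorescence after 2.5 h at RT, following 5 h compound treatment at 37 C of HeLa cells carrying HSE-driven bla reporter; quantitative HTS format.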
Experiment [9] is described as follows: qHTS assay to identify small molecule agonists of the peroxisome proliferator-activated receptor delta (PPARd) signaling pathway - cell viability counter screen (AID 743211). Further: nearly all actives have a fitted effect of over 55% in size. Further: potency means the concentration at half of the fitted maximal effect. In a few lines: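 In the same wells used for beta-lactamase reporter measurement, cytotoxicity is scored by CellTiter-Glo. HEK293H PPARd-bla cells receive compound for 17 h at 37C following a 5 h settling period.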

In experiment [10] the target is Peroxisome proliferator-activated receptor delta (Homo sapiens) (UniProt Q03181). In words: qHTS assay to identify small molecule agonists of the peroxisome proliferator-activated receptor delta (PPARd) signaling pathway (AID 743212; calls by dose curve). In a few lines:
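Read-out: beta-lactamase FRET fluorescence after 2 h room-temperature incubation with LiveBLAzer B/G substrate. Cells were HEK293H carrying a UAS-bla reporter for PPARd, treated at 37 C with DMSO-dissolved compounds.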

Experiment [11] in a line: qHTS assay to identify small molecule antagonists of the peroxisome proliferator-activated receptor delta (PPARd) signaling pathway - cell viability counter screen (AID 743213). Further: nearly all actives have a fitted effect of over 50% in size. In a few lines: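 PPARd-bla HEK293H cells were treated with compounds plus agonist L165041 (300 nM final) for 17 h at 37 C. Viability was then read in the same wells by CellTiter-Glo luminescence after 30 min at room temperature.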

Experiment [12] concerns the target Peroxisome proliferator-activated receptor delta (Homo sapiens) (UniProt Q03181). The experiment is described as follows: qHTS assay to identify small molecule antagonists of the peroxisome proliferator-activated receptor delta (PPARd) signaling pathway (AID 743215; active means well fitted inhibition curve with a large enough effect in the signal ratio in the repeat runs, not every such curve was filed as active; the % refers to the signal ratio;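 further: cells stimulated with agonist L165041 at 300 nM final during compound exposure; series mostly up to about 62 µM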). In a few lines:
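HEK293H GeneBLAzer PPARd UAS-bla reporter cells; cpd + L165041 300 nM final, 17 h 37 C; LiveBLAzer B/G FRET substrate 2 h RT; fluorescence intensity read-out. Antagonist mode.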

Experiment [13] has as its target Bile acid receptor (Homo sapiens) (UniProt Q96RI1). The experiment is described as follows: qHTS assay to identify small molecule antagonists of the farnesoid-X-receptor (FXR) signaling pathway (AID 743217; active means well fitted inhibition curve with a large enough effect in the signal ratio in the repeat runs, not every such curve was filed as active; the % refers to the signal ratio). In a few lines: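 Read-out: beta-lactamase FRET fluorescence (LiveBLAzer B/G substrate, 2 h, room temperature) in GeneBLAzer FXR-UAS-bla HEK 293T cells. Compounds were co-dosed with 50 uM chenodeoxycholic acid (final) and incubated 16 h at 37 °C.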

Experiment [14] shares this target. The experiment is described as follows: qHTS assay to identify small molecule agonists of the farnesoid-X-receptor (FXR) signaling pathway (AID 743220; active means well fitted activation curve with a large enough effect in the signal ratio in the repeat runs, not every such curve was filed as active; the % refers to the signal ratio). In a few lines: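 FXR-UAS-bla HEK 293T cells carrying a UAS-driven beta-lactamase reporter were plated for 5 h at 37C/5% CO2, then exposed to DMSO-dissolved Tox21 10K compounds for 16 h at 37C. A LiveBLAzer B/G FRET substrate was loaded for 2 h at room temperature before fluorescence reading.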

Experiment [15] is described as follows: qHTS assay to identify small molecule antagonists of the farnesoid-X-receptor (FXR) signaling pathway - cell viability counter screen (AID 743221; active means well fitted cell-killing curve with a large enough effect in the repeat runs, not every such curve was filed as active; further: nearly all actives have a fitted effect of over 50% in size; further: potency means the concentration at half of the fitted maximal effect). In a few lines: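 Here viability was scored by luminescence after CellTiter-Glo addition to wells already read for beta-lactamase. Prior treatment: compound plus CDCA (50 uM final), 16 h, 37 C, HEK 293T FXR-bla cells.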

Experiment [16] has as its target Vitamin D3 receptor (Homo sapiens) (UniProt P11473). In words: qHTS assay to identify small molecule agonists of the vitamin D receptor (VDR) signaling pathway (AID 743222; calls by dose curve). In a few lines: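 Beta-lactamase reporter readout (LiveBLAzer B/G FRET, 2 h RT) in VDR-bla cells after 16 h compound treatment at 37C, 5% CO2; cells pre-incubated 4 h before pin transfer of DMSO solutions.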

Experiment [17] shares this target. In words: qHTS assay to identify small molecule antagonists of the vitamin D receptor (VDR) signaling pathway (AID 743223; active means well fitted inhibition curve with a large enough effect in the signal ratio in the repeat runs, not every such curve was filed as active; the % refers to the signal ratio). In a few lines: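 Inhibition of agonist-driven VDR signalling is scored in VDR-bla cells: 3 nM final 1alpha,25-dihydroxyvitamin D3 plus compound, 16 h at 37C, then beta-lactamase detection by FRET substrate fluorescence after 2 h.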
Experiment [18] can be described thus: qHTS assay to identify small molecule antagonists of the peroxisome proliferator-activated receptor gamma (PPARg) signaling pathway - cell viability counter screen (AID 743194). Further: nearly all actives have a fitted effect of over 55% in size. Further: potency means the concentration at half of the fitted maximal effect. The settings on record: Potency: co-treated with 50 nM rosiglitazone. In a few lines: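 Cytotoxicity counter screen in PPARg-bla HEK293H cells, same wells as reporter assay. Compounds plus 50 nM rosiglitazone (final) for 17 h at 37 C, then viability read by CellTiter-Glo luminescence.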

Experiment [19] can be described thus: qHTS assay to identify small molecule agonists of the farnesoid-X-receptor (FXR) signaling pathway - cell viability counter screen (AID 743218). Further: nearly all actives have a fitted effect of over 45% in size. Further: potency means the concentration at half of the fitted maximal effect. In a few lines: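 Luminescence from CellTiter-Glo, read after 30 min at RT, reports viability of GeneBLAzer FXR-UAS-bla HEK 293T cells treated 16 h with compounds in the wells used for the beta-lactamase reporter.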

The target of experiment [20] is Peroxisome proliferator-activated receptor gamma (Homo sapiens) (UniProt P37231). In words: qHTS assay to identify small molecule antagonists of the peroxisome proliferator-activated receptor gamma (PPARg) signaling pathway (AID 743191; calls by dose curve; further: series mostly up to about 63 µM; nearly all actives have a fitted effect of over 30% in size). In a few lines:
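GeneBLAzer PPARg UAS-bla HEK293H cells, 5 h post-plating, exposed to compounds 17 h at 37C. LiveBLAzer B/G FRET substrate added for 1 h at room temperature; beta-lactamase reporter read by fluorescence intensity.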

Vitamin D3 receptor (Homo sapiens), sequence (P11473 whole entry, looked up): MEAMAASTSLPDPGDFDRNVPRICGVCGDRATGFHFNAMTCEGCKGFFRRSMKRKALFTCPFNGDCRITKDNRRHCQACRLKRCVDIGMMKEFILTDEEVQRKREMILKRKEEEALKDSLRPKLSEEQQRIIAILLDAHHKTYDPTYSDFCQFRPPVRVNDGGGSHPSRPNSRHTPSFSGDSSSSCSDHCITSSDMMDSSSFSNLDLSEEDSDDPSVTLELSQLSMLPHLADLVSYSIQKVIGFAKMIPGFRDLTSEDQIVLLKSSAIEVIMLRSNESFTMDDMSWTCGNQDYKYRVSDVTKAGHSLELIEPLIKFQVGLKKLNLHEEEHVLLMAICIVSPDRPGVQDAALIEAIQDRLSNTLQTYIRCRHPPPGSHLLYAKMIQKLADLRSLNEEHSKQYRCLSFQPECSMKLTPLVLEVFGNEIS
Peroxisome proliferator-activated receptor delta (Homo sapiens), sequence (Q03181 whole entry, looked up): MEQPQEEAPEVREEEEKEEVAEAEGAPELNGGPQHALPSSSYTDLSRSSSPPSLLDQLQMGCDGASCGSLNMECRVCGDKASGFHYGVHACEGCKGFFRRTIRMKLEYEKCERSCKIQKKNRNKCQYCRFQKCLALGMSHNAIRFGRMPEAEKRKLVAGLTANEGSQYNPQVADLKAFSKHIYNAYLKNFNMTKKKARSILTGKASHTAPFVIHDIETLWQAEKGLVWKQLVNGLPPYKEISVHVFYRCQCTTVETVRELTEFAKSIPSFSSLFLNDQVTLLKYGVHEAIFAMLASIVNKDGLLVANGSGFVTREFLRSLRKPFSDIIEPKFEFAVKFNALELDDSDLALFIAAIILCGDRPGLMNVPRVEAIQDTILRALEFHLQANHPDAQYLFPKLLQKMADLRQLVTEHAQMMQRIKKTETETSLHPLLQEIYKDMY
Aryl hydrocarbon receptor (Homo sapiens), sequence (P35869 whole entry, looked up): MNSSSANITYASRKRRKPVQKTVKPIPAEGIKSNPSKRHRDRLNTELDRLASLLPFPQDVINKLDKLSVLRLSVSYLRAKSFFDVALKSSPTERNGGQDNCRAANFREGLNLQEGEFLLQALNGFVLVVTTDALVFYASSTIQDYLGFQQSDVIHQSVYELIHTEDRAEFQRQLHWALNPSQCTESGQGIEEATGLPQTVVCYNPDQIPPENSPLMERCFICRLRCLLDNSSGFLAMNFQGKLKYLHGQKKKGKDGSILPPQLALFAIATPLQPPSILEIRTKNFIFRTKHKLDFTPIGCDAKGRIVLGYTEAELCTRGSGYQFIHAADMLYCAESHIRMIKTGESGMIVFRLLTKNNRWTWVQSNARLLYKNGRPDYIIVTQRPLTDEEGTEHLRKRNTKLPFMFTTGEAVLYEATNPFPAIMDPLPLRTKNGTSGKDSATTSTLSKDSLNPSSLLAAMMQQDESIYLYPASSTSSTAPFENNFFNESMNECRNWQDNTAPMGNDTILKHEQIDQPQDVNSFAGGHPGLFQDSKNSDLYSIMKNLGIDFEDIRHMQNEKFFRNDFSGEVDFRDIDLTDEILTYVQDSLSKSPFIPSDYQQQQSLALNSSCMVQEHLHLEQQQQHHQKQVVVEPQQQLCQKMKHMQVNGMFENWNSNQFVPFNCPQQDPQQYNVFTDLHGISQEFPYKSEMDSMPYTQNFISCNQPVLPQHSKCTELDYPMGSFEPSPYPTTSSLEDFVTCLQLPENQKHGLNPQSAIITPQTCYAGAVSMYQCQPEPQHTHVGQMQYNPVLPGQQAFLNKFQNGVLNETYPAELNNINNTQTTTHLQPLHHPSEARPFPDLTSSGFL
Peroxisome proliferator-activated receptor gamma (Homo sapiens), sequence (P37231 whole entry, looked up): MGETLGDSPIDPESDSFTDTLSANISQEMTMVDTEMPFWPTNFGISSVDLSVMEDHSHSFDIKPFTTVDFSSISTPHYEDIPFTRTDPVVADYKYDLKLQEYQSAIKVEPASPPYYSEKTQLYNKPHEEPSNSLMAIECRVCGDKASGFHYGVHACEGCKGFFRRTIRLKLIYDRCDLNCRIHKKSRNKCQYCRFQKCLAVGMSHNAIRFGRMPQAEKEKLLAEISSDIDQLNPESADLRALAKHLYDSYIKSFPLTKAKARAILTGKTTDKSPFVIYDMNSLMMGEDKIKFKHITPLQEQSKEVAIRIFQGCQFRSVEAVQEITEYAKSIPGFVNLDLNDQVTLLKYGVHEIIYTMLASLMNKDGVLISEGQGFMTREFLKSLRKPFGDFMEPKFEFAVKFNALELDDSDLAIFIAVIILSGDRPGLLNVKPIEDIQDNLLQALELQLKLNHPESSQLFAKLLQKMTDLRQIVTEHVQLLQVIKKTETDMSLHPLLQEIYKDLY
Bile acid receptor (Homo sapiens), sequence (Q96RI1 whole entry, looked up): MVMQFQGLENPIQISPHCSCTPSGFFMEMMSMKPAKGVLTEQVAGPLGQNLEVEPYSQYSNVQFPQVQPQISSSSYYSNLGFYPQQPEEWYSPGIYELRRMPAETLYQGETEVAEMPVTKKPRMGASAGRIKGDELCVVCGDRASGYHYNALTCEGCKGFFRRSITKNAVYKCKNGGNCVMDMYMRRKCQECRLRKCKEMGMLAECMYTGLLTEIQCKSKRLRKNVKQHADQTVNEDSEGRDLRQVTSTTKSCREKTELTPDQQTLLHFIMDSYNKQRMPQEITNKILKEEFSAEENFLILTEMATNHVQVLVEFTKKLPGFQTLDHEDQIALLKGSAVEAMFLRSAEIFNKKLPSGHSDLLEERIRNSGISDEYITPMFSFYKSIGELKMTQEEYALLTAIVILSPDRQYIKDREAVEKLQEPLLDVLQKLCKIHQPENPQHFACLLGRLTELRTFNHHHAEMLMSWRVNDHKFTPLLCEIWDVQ

Regarding `O=C(C(Cl)(Cl)Cl)C(Cl)(Cl)Cl`, the Potency result in experiment [1], in [2], in experiment [3], in experiment [4], in [5] and in experiment [6] was “inactive” each time. Besides, the Potency result in experiment [7], in [9], in experiment [11], in [12], in experiment [13] and in experiment [15] was “inactive” each time. Besides, the outcome in experiment [8], in experiment [10], in experiment [14], in [16] and in experiment [17] was inactive.
Take `O=Cc1ccc2c(c1)OCO2`: the Potency entry in [1], in experiment [2], in experiment [3], in experiment [4], in experiment [18] and in experiment [5] was “inactive” in each case. The Potency result in [6], in [7], in [11], in experiment [12], in [13] and in [15] was “inactive” throughout. For the same compound, the result in experiment [10], in [14], in experiment [16] and in experiment [17] was inactive.
For the compound `CCOP(=O)(OCC)O/C(=C/Cl)c1ccc(Cl)cc1Cl`, the Potency result in experiment [1], in experiment [2], in experiment [3], in experiment [4], in experiment [18] and in [6] was “inactive” each time. In addition, the Potency result in experiment [9], in experiment [11] and in experiment [19] was “inactive” throughout. Further, the call in [8], in experiment [10], in experiment [16] and in experiment [17] was inactive.
As for `Cc1cc(=O)[nH]o1`, the Potency result in experiment [1], in [2], in [3], in experiment [4], in experiment [18] and in experiment [5] was “inactive” in each case. Also, the Potency entry in experiment [6], in experiment [11], in experiment [12] and in [15] was “inactive” each time. Moreover, the result in experiment [8] and in experiment [10] was inactive.
As for `O=C(OC1CCCCC1)c1ccccc1C(=O)OC1CCCCC1`, the Potency result in experiment [1], in experiment [2], in experiment [3], in experiment [4], in [6] and in [7] was “inactive” throughout. Also, in experiment [15], the Potency entry was “inactive”. The outcome in [8] and in [17] was inactive. Besides, the Potency in experiment [9] was 46 µM (active).
With `COC(C)(C)CCC[C@H](C)C/C=C/C(C)=C/C(=O)OC(C)C`, the Potency entry in experiment [1], in experiment [2], in experiment [3], in experiment [4] and in experiment [11] was “inactive” each time. Moreover, the Potency in experiment [9] was 38.9 µM (active).
`O=C1c2ccccc2C(=O)C1C(=O)C(c1ccccc1)c1ccccc1`: the Potency result in experiment [1], in experiment [3], in [4], in experiment [7], in [11] and in experiment [15] was “inactive” throughout. Further, in experiment [2], the Potency was 29.8 µM (active). Further, the result in experiment [8] was inactive.
As to `COC(=O)C(Cl)C(=O)OC`, the Potency entry in experiment [1], in [2], in experiment [3], in [4], in experiment [18] and in experiment [6] was “inactive” throughout. The Potency entry in experiment [9], in experiment [11] and in [15] was “inactive” each time. For the same compound, the compound was called inactive in experiment [8], in [10] and in [14].
On to `CC(Cl)Cl`, for which the Potency result in experiment [1], in experiment [2], in experiment [3], in [4], in experiment [18] and in [6] was “inactive” throughout. The Potency entry in experiment [7], in [11], in [13], in [19] and in experiment [15] was “inactive” throughout. For the same compound, the result in experiment [8], in experiment [10], in experiment [14], in [16] and in [17] was inactive.
For the compound `O=Cc1ccc(Cl)cc1Cl`, the Potency entry in experiment [1], in experiment [2], in experiment [3], in experiment [4], in experiment [18] and in [5] was “inactive” each time. Further, the Potency entry in [6], in experiment [9], in experiment [11] and in experiment [12] was “inactive” throughout. In addition, the compound was classed as inactive in experiment [8], in experiment [10], in [16] and in experiment [17].
As for `Cc1ccc2ccccc2c1`, the Potency entry in experiment [1], in [2], in experiment [3], in experiment [4], in experiment [18] and in experiment [6] was “inactive” in each case. Also, the Potency entry in experiment [7], in experiment [11], in experiment [12], in experiment [13], in [19] and in experiment [15] was “inactive” each time. Further, the outcome in experiment [8], in experiment [10] and in experiment [14] was inactive.
`NS(=O)(=O)C(F)(F)C(F)(F)C(F)(F)C(F)(F)C(F)(F)C(F)(F)C(F)(F)C(F)(F)F`: the Potency result in [1], in [2], in experiment [3], in experiment [4] and in [11] was “inactive” throughout. In addition, the Potency in experiment [18] was 43.6 µM (active); in experiment [7], 49 µM (active); in [19], 54.9 µM (active); in experiment [15], 27.5 µM (active).
Turning to `Clc1cccc(SC2CCNCC2)n1`, the Potency result in experiment [1], in experiment [2], in experiment [20], in experiment [18], in experiment [5] and in experiment [6] was “inactive” throughout. The Potency entry in experiment [7], in experiment [9], in experiment [11], in experiment [12], in experiment [13] and in experiment [19] was “inactive” throughout. In [15], the Potency entry is “inactive”. Also, in experiment [3], the Potency was 29.8 µM (active). Moreover, the compound was classed as inactive in experiment [8], in [10], in [14] and in experiment [17].
